Experimental data published in PubChem BioAssay AID1159580 (chemical genetic matrix, 2015).
In all, about 5,500 compounds went through this assay and about 2,000 (36%) were called active. Another 18% or so got no clear call; they are omitted. This is one part of the list. A number with no mark means an inactive call. Cut-off read from the data, not from the text of the source: active = normalized growth mostly below about 0.91 (no sharp cut-off); inconclusive = no clear call, values can overlap the other calls; inactive = mostly above about 0.92.

Test: chemical genetic growth profiling, strain panel (AID 1159580);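 note: tested at 20 µM; growth read once vehicle control cultures reached saturation at 30 °C; 1 = growth at the plate median or of vehicle wells; lower values mean less growth of the strain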
Conditions: growth OD

With `C1N2CN3CN1CN(C2)C3` the normalized growth (S. cerevisiae deletion strains, locus YJR075W, strain HOC1, hits give low values) was 0.986, the normalized growth (S. cerevisiae deletion strains, locus YKL009W, strain mrt4, hits give low values) was 0.834 (active) and the normalized growth (S. cerevisiae deletion strains, locus YKL068W, hits give low values) was 0.976. The normalized growth (S. cerevisiae deletion strains, locus YKL085W, strain MDH1 (second series), hits give low values) was 0.987, the normalized growth (S. cerevisiae deletion strains, locus YKL085W, strain MDH1, hits give low values) was 0.987 and the normalized growth (S. cerevisiae deletion strains, locus YKL160W, strain elf1, hits give low values) was 0.973. The normalized growth (S. cerevisiae deletion strains, locus YKL190W, strain CNB1, hits give low values) was 0.98, the normalized growth (S. cerevisiae deletion strains, locus YKR001C, strain vps1, hits give low values) was 0.965 and the normalized growth (S. cerevisiae deletion strains, locus YKR026C, strain gcn3, hits give low values) was 0.997. For the same compound, the normalized growth (S. cerevisiae deletion strains, locus YKR091W, strain srl3, hits give low values) was 0.985, the normalized growth (S. cerevisiae deletion strains, locus YLL001W, strain dnm1, hits give low values) was 0.93 and the normalized growth (S. cerevisiae deletion strains, locus YLL026W, hits give low values) was 0.993. It also gave a normalized growth (S. cerevisiae deletion strains, locus YLL041C, strain sdh2, hits give low values) of 0.983, a normalized growth (S. cerevisiae deletion strains, locus YLR027C, strain aat2, hits give low values) of 0.996 and a normalized growth (S. cerevisiae deletion strains, locus YLR039C, strain RIC1, hits give low values) of 0.899. The normalized growth (S. cerevisiae deletion strains, locus YLR058C, strain SHM2, hits give low values) was 0.976, the normalized growth (S. cerevisiae deletion strains, locus YLR102C, strain apc9, hits give low values) was 0.968 and the normalized growth (S. cerevisiae deletion strains, locus YLR113W, strain HOG1, hits give low values) was 0.906. It also gave a normalized growth (S. cerevisiae deletion strains, locus YLR221C, strain rsa3, hits give low values) of 0.965, a normalized growth (S. cerevisiae deletion strains, locus YLR258W, strain gsy2, hits give low values) of 0.994 and a normalized growth (S. cerevisiae deletion strains, locus YLR262C, strain YPT6 (second series), hits give low values) of 0.959. It also gave a normalized growth (S. cerevisiae deletion strains, locus YLR262C, strain YPT6, hits give low values) of 0.889, a normalized growth (S. cerevisiae deletion strains, locus YLR268W, strain sec22, hits give low values) of 0.957 and a normalized growth (S. cerevisiae deletion strains, locus YLR320W, strain mms22, hits give low values) of 0.961. The normalized growth (S. cerevisiae deletion strains, locus YLR330W, strain CHS5, hits give low values) was 0.985, the normalized growth (S. cerevisiae deletion strains, locus YLR342W, strain FKS1 (second series), hits give low values) was 0.991 and the normalized growth (S. cerevisiae deletion strains, locus YLR342W, strain FKS1, hits give low values) was 0.982. The normalized growth (S. cerevisiae deletion strains, locus YLR357W, strain rsc2, hits give low values) was 0.971, the normalized growth (S. cerevisiae deletion strains, locus YLR370C, strain arc18, hits give low values) was 0.988 and the normalized growth (S. cerevisiae deletion strains, locus YLR371W, strain rom2, hits give low values) was 0.98. It also gave a normalized growth (S. cerevisiae deletion strains, locus YLR384C, strain iki3, hits give low values) of 0.989, a normalized growth (S. cerevisiae deletion strains, locus YLR418C, strain cdc73, hits give low values) of 0.934 and a normalized growth (S. cerevisiae deletion strains, locus YML016C, strain PPZ1, hits give low values) of 0.983. The normalized growth (S. cerevisiae deletion strains, locus YML032C, strain rad52, hits give low values) was 0.932, the normalized growth (S. cerevisiae deletion strains, locus YML120C, strain ndi1, hits give low values) was 0.967 and the normalized growth (S. cerevisiae deletion strains, locus YML124C, strain tub3, hits give low values) was 0.982. For the same compound, the normalized growth (S. cerevisiae deletion strains, locus YMR058W, strain fet3, hits give low values) was 0.998, the normalized growth (S. cerevisiae deletion strains, locus YMR078C, strain ctf18, hits give low values) was 0.947 and the normalized growth (S. cerevisiae deletion strains, locus YMR125W, strain sto1, hits give low values) was 0.975. For the same compound, the normalized growth (S. cerevisiae deletion strains, locus YMR129W, hits give low values) was 0.992, the normalized growth (S. cerevisiae deletion strains, locus YMR205C, strain PFK2, hits give low values) was 0.959 and the normalized growth (S. cerevisiae deletion strains, locus YMR223W, strain ubp8, hits give low values) was 0.966. For the same compound, the normalized growth (S. cerevisiae deletion strains, locus YMR231W, strain pep5, hits give low values) was 0.992, the normalized growth (S. cerevisiae deletion strains, locus YMR263W, strain SAP30, hits give low values) was 0.97 and the normalized growth (S. cerevisiae deletion strains, locus YMR307W, strain GAS1, hits give low values) was 0.994. For the same compound, the normalized growth (S. cerevisiae deletion strains, locus YNL067W, strain RPL9B, hits give low values) was 0.966, the normalized growth (S. cerevisiae deletion strains, locus YNL071W, strain lat1, hits give low values) was 0.973 and the normalized growth (S. cerevisiae deletion strains, locus YNL128W, strain TEP1, hits give low values) was 0.981. The normalized growth (S. cerevisiae deletion strains, locus YNL153C, strain GIM3, hits give low values) was 0.968, the normalized growth (S. cerevisiae deletion strains, locus YNL183C, strain NPR1, hits give low values) was 0.972 and the normalized growth (S. cerevisiae deletion strains, locus YNL209W, strain ssb2, hits give low values) was 0.986. For the same compound, the normalized growth (S. cerevisiae deletion strains, locus YNL233W, strain BNI4, hits give low values) was 0.99, the normalized growth (S. cerevisiae deletion strains, locus YNL248C, strain rpa49, hits give low values) was 0.982 and the normalized growth (S. cerevisiae deletion strains, locus YNL250W, strain rad50, hits give low values) was 0.834 (active). The normalized growth (S. cerevisiae deletion strains, locus YNL271C, strain bni1, hits give low values) was 0.959, the normalized growth (S. cerevisiae deletion strains, locus YNL298W, strain CLA4, hits give low values) was 0.923 and the normalized growth (S. cerevisiae deletion strains, locus YNL307C, strain MCK1, hits give low values) was 0.989. It also gave a normalized growth (S. cerevisiae deletion strains, locus YNL322C, strain KRE1 (second series), hits give low values) of 0.983, a normalized growth (S. cerevisiae deletion strains, locus YNL322C, strain KRE1, hits give low values) of 0.982 and a normalized growth (S. cerevisiae deletion strains, locus YNR049C, strain mso1, hits give low values) of 0.994. The normalized growth (S. cerevisiae deletion strains, locus YNR052C, strain pop2, hits give low values) was 0.956, the normalized growth (S. cerevisiae deletion strains, locus YOL006C, strain TOP1, hits give low values) was 0.931 and the normalized growth (S. cerevisiae deletion strains, locus YOL012C, strain htz1) was 1.62. For the same compound, the normalized growth (S. cerevisiae deletion strains, locus YOL147C, strain pex11, hits give low values) was 0.98, the normalized growth (S. cerevisiae deletion strains, locus YOR001W, strain rrp6, hits give low values) was 1.01 and the normalized growth (S. cerevisiae deletion strains, locus YOR061W, strain CKA2, hits give low values) was 0.957. The normalized growth (S. cerevisiae deletion strains, locus YOR069W, strain VPS5, hits give low values) was 0.998, the normalized growth (S. cerevisiae deletion strains, locus YOR070C, strain gyp1, hits give low values) was 0.992 and the normalized growth (S. cerevisiae deletion strains, locus YOR080W, strain dia2, hits give low values) was 0.994. The normalized growth (S. cerevisiae deletion strains, locus YOR083W, strain WHI5, hits give low values) was 0.961, the normalized growth (S. cerevisiae deletion strains, locus YOR106W, strain vam3, hits give low values) was 0.986 and the normalized growth (S. cerevisiae deletion strains, locus YOR136W, strain idh2, hits give low values) was 0.989. For the same compound, the normalized growth (S. cerevisiae deletion strains, locus YOR144C, strain elg1, hits give low values) was 0.984, the normalized growth (S. cerevisiae deletion strains, locus YOR184W, strain ser1, hits give low values) was 1.02 and the normalized growth (S. cerevisiae deletion strains, locus YOR231W, strain MKK1, hits give low values) was 0.794 (active). For the same compound, the normalized growth (S. cerevisiae deletion strains, locus YOR265W, strain rbl2, hits give low values) was 0.993, the normalized growth (S. cerevisiae deletion strains, locus YOR270C, strain vph1, hits give low values) was 0.958 and the normalized growth (S. cerevisiae deletion strains, locus YOR290C, strain snf2, hits give low values) was 0.914. The normalized growth (S. cerevisiae deletion strains, locus YOR316C, strain cot1, hits give low values) was 0.968, the normalized growth (S. cerevisiae deletion strains, locus YPL051W, strain arl3, hits give low values) was 0.984 and the normalized growth (S. cerevisiae deletion strains, locus YPL055C, strain LGE1, hits give low values) was 0.977. It also gave a normalized growth (S. cerevisiae deletion strains, locus YPL078C, strain atp4, hits give low values) of 0.965, a normalized growth (S. cerevisiae deletion strains, locus YPL106C, strain sse1, hits give low values) of 0.967 and a normalized growth (S. cerevisiae deletion strains, locus YPL240C, strain hsp82, hits give low values) of 0.993. For the same compound, the normalized growth (S. cerevisiae deletion strains, locus YPL241C, strain CIN2, hits give low values) was 1.08 [resistant] (active), the normalized growth (S. cerevisiae deletion strains, locus YPL256C, strain CLN2, hits give low values) was 0.948 and the normalized growth (S. cerevisiae deletion strains, locus YPR119W, strain clb2, hits give low values) was 0.983. The normalized growth (S. cerevisiae deletion strains, locus YPR141C, strain kar3, hits give low values) was 0.95, the normalized growth (S. cerevisiae deletion strains, locus YPR163C, strain tif3, hits give low values) was 0.984 and the normalized growth (S. cerevisiae deletion strains, locus YPR167C, strain met16, hits give low values) was 0.978. For the same compound, the normalized growth (S. cerevisiae deletion strains, strain wtn01, hits give low values) was 0.959 and the normalized growth (S. cerevisiae strains, strain wild type, hits give low values) was 0.989.
